Shown are actives, neighbours in structure and some others; about 3.1% of the full set was active somewhere.
TSHR antag: human thyrotropin receptor antagonism; TSHR-expressing cells, TSH-stimulated cAMP HTRF, 2 h; stronger effect = lower value; 330,000 compounds, 0.2% hits; P16473; AID 504810; activity change, negative = inhibition, % at 11.5 µM;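 active = activity change below a set negative limit, meaning inhibition stronger than a set level, cut at about -70% in these data; inconclusive = activity change between two set negative limits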; note: % is set by controls: 0 for no effect and ±100 for the full control effect
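TSHR-expressing cells were treated with compounds, then stimulated with TSH at EC80 (4nM final) for 2 hours at 37 deg C. Cellular cAMP was measured by HTRF competition between lysate cAMP and cAMP-d2 for a cryptate-labelled anti-cAMP antibody.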
VDR inh: vitamin D3 receptor (human) inhibition. P11473. VDR-SRC2-3 peptide fluorescence polarization, 2 h. Potency, µM, for the others: max response, negative = inhibition, actives largely listed as inhibitors. 400,000 compounds, 0.93% hits. AID 504847; note: potency is the fitted concentration of half-maximal effect; % is set by controls: 0 for no effect and ±100 for the full control effect
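VDR–SRC2-3 interaction, FP format. Cmpds 23 nl via pintool, brief spin, 2 h ambient incubation.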
Vif-APOBEC3G blk: inhibitors of Vif-APOBEC3G interaction; Q9HC16; HeLa A3G-eYFP + Vif (tagged APOBEC3G with the HIV-1 protein that degrades it), YFP fluorescence, overnight; Potency, µM (titrated, usually from 46.1 µM), without a hit: at the top dose activity, negative = active, usual class: inhibitors; 410,000 compounds, 0.076% hits; note: potency is the fitted concentration of half-maximal effect; % is set by controls: 0 for no effect and ±100 for the full control effect; nearly all actives have a fitted effect of over 60% in size
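HeLa cells stably expressing Vif and C-terminally eYFP-tagged A3G, seeded overnight at 37 deg C, then exposed to compound by pintool overnight at 37 deg C. Rise in yellow fluorescence (Ex 488/Em 500-530, Acumen) marks blocked Vif-driven A3G degradation.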
PLK1 PBD block: PLK1 (human) polo-box domain binding inhibition; Potency, µM, for the others: max response, negative = inhibition, hits mostly inhibitors; 360,000 compounds, 2.8% hits; Plk1 PBD binding of FITC phosphopeptide, fluorescence polarization; note: potency is the fitted concentration of half-maximal effect; series mostly up to about 57 µM; % is set by controls: 0 for no effect and ±100 for the full control effect; nearly all actives have a fitted effect of over 65% in size
Target sequence (P53350 whole entry, looked up, the tested form may be a part): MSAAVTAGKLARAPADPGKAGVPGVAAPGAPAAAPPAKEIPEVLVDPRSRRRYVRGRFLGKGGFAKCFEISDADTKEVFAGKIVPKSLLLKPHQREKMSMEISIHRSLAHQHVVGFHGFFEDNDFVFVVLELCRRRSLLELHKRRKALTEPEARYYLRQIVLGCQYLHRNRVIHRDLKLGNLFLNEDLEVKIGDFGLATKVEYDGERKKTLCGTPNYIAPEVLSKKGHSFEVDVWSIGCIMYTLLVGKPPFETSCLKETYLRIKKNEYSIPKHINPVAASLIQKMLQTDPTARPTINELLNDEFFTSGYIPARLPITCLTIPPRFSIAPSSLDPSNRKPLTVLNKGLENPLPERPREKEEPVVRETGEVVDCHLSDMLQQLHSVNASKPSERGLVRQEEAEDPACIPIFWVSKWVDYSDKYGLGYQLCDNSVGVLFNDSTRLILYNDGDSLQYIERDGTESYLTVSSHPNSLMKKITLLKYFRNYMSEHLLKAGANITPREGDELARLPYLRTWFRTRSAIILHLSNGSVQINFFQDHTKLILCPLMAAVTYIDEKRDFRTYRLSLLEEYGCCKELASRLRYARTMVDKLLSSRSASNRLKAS
Vif-APOBEC3F blk: blocks the Vif interaction with APOBEC3F. HeLa A3F-eYFP + Vif (tagged APOBEC3F with the HIV-1 protein that degrades it), YFP fluorescence increase. Potency, µM (doses to about 46.1 µM), inactives show at the highest dose activity, negative = active. 390,000 compounds, 0.2% hits; note: potency is the fitted concentration of half-maximal effect; % of control where 0% means no effect; nearly all actives have a fitted effect of over 65% in size
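HeLa cells stably expressing A3F-eYFP plus Vif, plated and incubated overnight at 37 deg C, then exposed to compounds overnight at 37 deg C. Blocked degradation read as raised yellow fluorescence (Ex 488/Em 500-530).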
* hit, by the source's call; ? = inconclusive; . = no result shown. Unless noted, calls come from the whole dose curve; as a rule, active = well fitted curve in the direction sought with a large enough effect; inconclusive = small, poorly fitted or top-dose-only effect, or another doubt; inactive = no such curve, though single readings can be large; an effect the other way counts as inactive or inconclusive.

SMILES	TSHR antag	VDR inh	Vif-APOBEC3G blk	PLK1 PBD block	Vif-APOBEC3F blk
CCOc1ncccc1C(=O)N1CCN(c2cc(Cl)ccc2C)CC1	0.3	16.5%	-34.2%	21.2µM*	-10.0%
N/C(=N\O)c1ccc(NC(=O)c2ccc(Br)o2)cc1	1.7	?	0.2%	15µM*	-3.0%
O=C(NCc1cccc(F)c1)c1ccc(CS(=O)c2ccccc2Cl)o1 (stereo not drawn)	.	15.4%	2.7%	.	-13.4%
CCC(c1nnc(SCc2nc3ccccc3s2)n1Cc1ccccc1)N(C)C (stereo not drawn)	-1.7	12.6%	-5.9%	-3.2%	8.5%
Cc1nc2ccccc2nc1OCC(=O)NCc1ccc2c(c1)OCO2	3.2	-10.7%	-17.5%	2.67µM*	5.3%
CCC(=O)N1c2ccccc2CC1C(=O)NCCCN1CCN(c2cccc(Cl)c2)CC1 (stereo not drawn)	.	3.0%	-0.3%	.	-3.8%
O=C(NNS(=O)(=O)c1ccccc1Cl)C1COc2ccccc2O1 (stereo not drawn)	.	-13.5%	0.0%	18.9µM*	4.9%
Cc1ccc(-n2ncc(C(=O)N3CCN(C4CCCCC4)CC3)c2C2CCN(C(=O)OC(C)(C)C)CC2)cc1	.	13.9%	-0.4%	.	4.6%
COc1cccc(-c2nc(-c3ccccn3)no2)c1OC	17.3	-4.4%	-5.1%	7.52µM*	5.2%
CN(Cc1cccnc1)C(=O)CC1C(=O)NCCN1Cc1ccc(-c2ccccc2)cc1 (stereo not drawn)	-14.1	16.5%	-0.4%	-13.6%	-6.1%
Brc1ccc(OCCN2CCOCC2)cc1	3.7	-13.3%	1.4%	-18.7%	9.1%
CCn1c(=S)[nH]c2cc(Cl)ccc21	19.9	-4.3%	-15.4%	-8.6%	3.4%
CCOc1cc(C2C(C#N)=C(N)OC(C)=C2C(C)=O)cc(Br)c1O (stereo not drawn)	12.1	3.1%	-22.2%	23.8µM*	?
CN(C)S(=O)(=O)c1cccc(-n2sc3ccccc3c2=O)c1	-15.4	31.6µM*	-0.6%	1.19µM*	-0.3%
CCn1c(/C=C/c2c[nH]c3ccccc23)nc2ccccc2c1=O	-1.7	-12.8%	-1.1%	21.2µM*	?
CCC(C(=O)NC1C(=O)N2C(C(=O)O)=C(CSc3nnc(C)s3)CSC12)c1ccccc1 (stereo not drawn)	-6.7	?	-0.1%	23.8µM*	-2.4%
O=C(NCCc1ccc(Cl)cc1)Nc1ccc(F)cc1	-1.7	-11.8%	0.4%	23.8µM*	-27.0%
N#CC(C(=O)NCc1ccccc1)c1nc2ccccc2nc1N1CCCC1 (stereo not drawn)	11.6	-23.6%	-0.5%	10.1%	10µM*
COc1cccc(-n2c(COc3ccc(C)cc3)nnc2SCC(N)=O)c1	-12.2	-17.1%	-1.4%	-7.5%	0.6%
CC(C)C[C@@H](CN1CCCC1CN1C(=S)NC[C@@H]1Cc1ccc(O)cc1)N1C[C@H](Cc2ccc(O)cc2)N(CC2CCCCC2)C1=S (stereo partly drawn)	.	-22.1%	-18.7%	18.9µM*	7.0%
C/C=C/C(=O)[C@@H](C)[C@@H](/C=C/C[Si](C)(C)C)c1ccccc1	.	-15.7%	-2.0%	.	.
Cc1ccc(C(=O)Nc2nc(-c3ccccn3)cs2)cc1S(=O)(=O)N1CCOCC1	-31.8	79.4µM*	-1.9%	7.52µM*	1.9%
COc1ccc(C2=NN(c3nc(-c4ccccc4)c(CC(=O)O)s3)C(c3ccco3)C2)cc1 (stereo not drawn)	-12.3	-18.2%	-16.7%	10.6µM*	2.0%
CCCSC1=C(C#N)C(c2cc(OC)ccc2OC)CC(=O)N1 (stereo not drawn)	-7.3	18.2%	1.4%	-3.7%	-4.6%
Cc1ccc(CNC(=O)CO/N=C/c2ccc3c(c2)OCO3)cc1	4.8	-19.7%	-2.1%	26.7µM*	-4.5%
SMILES	TSHR antag	VDR inh	Vif-APOBEC3G blk	PLK1 PBD block	Vif-APOBEC3F blk
Cc1ccc(NC(=O)Nc2ccccc2C(N)=O)cc1	2.9	-12.1%	4.6%	3.1%	2.6%
Cc1ccccc1C(=O)Nc1nc(-c2ccc(Br)cc2)ns1	.	1.4%	-2.2%	.	-0.1%
CN1[C@@H]2CC[C@H]1CC(OC(c1ccccc1)c1ccccc1)C2 (stereo partly drawn)	.	-9.5%	.	.	.
Cc1cccc(N2CCN(C(=O)CCc3c(C)nc4ncnn4c3C)CC2)c1C	.	5.9%	0.5%	.	-2.7%
CCC(CC)c1nnc(NC(=O)CS(=O)(=O)Cc2ccccc2)s1	.	3.0%	-10.2%	?	-4.9%
Cc1ccc2c(c1)-c1c(ssc1=S)C(C)(C)N2C(=O)CSc1nncn1C	-1.4	-25.2%	1.5%	-23.7%	-2.6%
Cc1ccc2nc(N3CC(C)OC(C)C3)nc(-c3ccccc3)c2c1 (stereo not drawn)	15.2	-9.3%	6.2%	-0.7%	-23.6%
Cc1ccc(C(=O)ON=C2CCN(S(=O)(=O)c3ccccc3)CC2)cc1	0.5	?	4.0%	26.7µM*	0.8%
COc1cccc(CCn2c(N)cc(=O)[nH]c2=S)c1OC	.	-2.7%	.	.	.
O=C(/C=C/c1cn(-c2ccccc2)nc1-c1cccnc1)c1ccco1	-17.4	50.1µM*	?	-4.8%	-21.4%
Cc1c(C#N)c2ccccc2n1CC(=O)N1CCCC1	30.4	?	-0.4%	29.9µM*	.
O=C1NC(c2cccc3ccccc23)Nc2ccccc21 (stereo not drawn)	.	12.3%	-40.3%	-7.0%	7.6%
c1ccc(-c2nn3c(Cn4nnc5ccccc54)nnc3s2)nc1	9.3	-14.9%	1.7%	26.7µM*	-7.9%
COCCOC(=O)c1c(C)oc2ccc(OS(C)(=O)=O)cc12	16.7	5.9%	0.2%	-2.3%	1.8%
CC[C@H](C)[C@H](NC(=O)CNC(=O)[C@H](CCCNC(=N)N)NC(=O)CNC(=O)[C@@H](NC(=O)[C@H](Cc1ccc(O)cc1)NC(=O)[C@H](Cc1c[nH]c2ccccc12)NC(=O)[C@H](C)NC(=O)[C@@H]1CCCN1C(=O)[C@H](CC(N)=O)NC(=O)[C@@H](NC(=O)[C@H](CC(=O)O)NC(=O)[C@@H]1CCCN1C(=O)[C@@H](N)[C@@H](C)O)[C@@H](C)CC)[C@@H](C)O)C(=O)N[C@@H](CCCNC(=N)N)C(=O)N1CCC[C@H]1C(=O)N[C@H](C(=O)NCC(=O)N[C@@H](CCCNC(=N)N)C(=O)N[C@@H](Cc1ccccc1)C(N)=O)C(C)C	.	0.9%	.	.	.
Fc1ccccc1Nc1nc(Cl)nc(Cl)n1	-0.3	70.8µM*	-1.5%	18.9µM*	12.1%
c1coc(-c2cnc3ccccc3n2)c1	.	.	-0.4%	-16.9%	-3.8%
Cc1nnc(SCC2=C(C(=O)O)N3C(=O)C(NC(=O)c4cc(F)c(F)cc4Cl)C3SC2)s1 (stereo not drawn)	20.4	-3.7%	0.7%	?	0.2%
NCC[C@H](O)C(=O)N[C@@H]1C[C@H](N)[C@@H](O[C@H]2O[C@H](CN)CC[C@H]2N)[C@H](O)[C@H]1O[C@H]1O[C@H](CO)[C@@H](O)[C@H](N)[C@H]1O	.	3.0%	.	.	.
CN(C)S(=O)(=O)c1cccc(C(=O)Nc2cc(S(=O)(=O)N3CCOCC3)ccc2N2CCCC2)c1	.	44.7µM*	-1.7%	5.32µM*	0.4%
O=c1[nH]c(CN2CCN(C/C=C/c3ccccc3)CC2)nc2ccccc12	-1.9	-13.3%	-0.7%	-1.2%	-5.7%
C=C1C=C(C(F)F)n2ncc(C(=O)N3CCCCC3)c2N1	.	.	1.4%	.	.
C=CCn1c(SCc2cccc(C#N)c2)nnc1-c1ccccc1O	1.1	-25.8%	-8.1%	26.7µM*	1.6%
